Values joined by “and” are separate entries in the source; they are usually repeats but may differ in a detail not shown here. Equal entries are not always repeated. Screen size: about 5,500 compounds; about 2,000 (36%) were called active. Roughly 18% stayed inconclusive and do not appear here. No stated cut-off is given here; in the data, active means normalized growth mostly below about 0.91 (no sharp cut-off); inconclusive means no clear call, values can overlap the other calls; inactive means mostly above about 0.92. This is one part of the list.
Test: chemical genetic growth profiling, strain panel (AID 1159580);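 further: tested at 20 µM; growth read once vehicle control cultures reached saturation at 30 °C; 1 = growth at the plate median or of vehicle wells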
Conditions: growth OD
[1] = S. cerevisiae deletion strains, locus YAL013W, strain DEP1, stronger effect = lower value
[2] = S. cerevisiae deletion strains, locus YDR150W, strain NUM1, stronger effect = lower value
[3] = S. cerevisiae deletion strains, locus YJR075W, strain HOC1, stronger effect = lower value
[4] = S. cerevisiae deletion strains, locus YMR263W, strain SAP30, stronger effect = lower value
[5] = S. cerevisiae deletion strains, locus YNL322C, strain KRE1, stronger effect = lower value
[6] = S. cerevisiae deletion strains, locus YPL055C, strain LGE1, stronger effect = lower value
[7] = S. cerevisiae deletion strains, locus YPL241C, strain CIN2, stronger effect = lower value

Measured: normalized growth

N[C@@H](Cc1c[nH]c2ccc(O)cc12)C(=O)O
inactive: [1] 1.02 | S. cerevisiae deletion strains, locus YAL040C, strain CLN3, stronger effect = lower value 0.959 | S. cerevisiae deletion strains, locus YCL061C, strain MRC1 (second series), stronger effect = lower value 1.01 | [2] 1.03 | S. cerevisiae deletion strains, locus YDR363W, strain ESC2, stronger effect = lower value 1.01 | S. cerevisiae deletion strains, locus YER002W, strain NOP16, stronger effect = lower value 1 | [3] 1.01 | [4] 0.997 | S. cerevisiae deletion strains, locus YNL175C, strain NOP13, stronger effect = lower value 1.03 | S. cerevisiae deletion strains, locus YNL197C, strain WHI3, stronger effect = lower value 1 | S. cerevisiae deletion strains, locus YNL224C, strain SQS1, stronger effect = lower value 1.01 | [5] 1.01 | S. cerevisiae deletion strains, locus YOR083W, strain WHI5 (second series), stronger effect = lower value 1.02 | [6] 1.03 | [7] 1

N[C@@H](Cc1cc(I)c(Oc2ccc(O)c(I)c2)c(I)c1)C(=O)O
active: S. cerevisiae deletion strains, locus YHR079C, strain IRE1, stronger effect = lower value 0.846
inactive: [1] 1.02 | S. cerevisiae deletion strains, locus YBR021W, strain FUR4, stronger effect = lower value 1.01 | S. cerevisiae deletion strains, locus YBR229C, strain ROT2, stronger effect = lower value 0.998 | S. cerevisiae deletion strains, locus YCL029C, strain bik1, stronger effect = lower value 1 | S. cerevisiae deletion strains, locus YDL035C, strain GPR1, stronger effect = lower value 1.01 | S. cerevisiae deletion strains, locus YDL074C, strain BRE1, stronger effect = lower value 1.03 | S. cerevisiae deletion strains, locus YDL101C, strain DUN1, stronger effect = lower value 1.02 | S. cerevisiae deletion strains, locus YDL134C, strain PPH21, stronger effect = lower value 1.01 | S. cerevisiae deletion strains, locus YDL185W, strain tfp1, stronger effect = lower value 1 | S. cerevisiae deletion strains, locus YDL192W, strain arf1, stronger effect = lower value 1 | S. cerevisiae deletion strains, locus YDR101C, strain arx1, stronger effect = lower value 0.986 | [2] 1.01 | S. cerevisiae deletion strains, locus YDR162C, strain NBP2, stronger effect = lower value 1.02 | S. cerevisiae deletion strains, locus YDR318W, strain mcm21, stronger effect = lower value 0.982 | S. cerevisiae deletion strains, locus YDR388W, stronger effect = lower value 1 | S. cerevisiae deletion strains, locus YDR502C, strain sam2, stronger effect = lower value 0.987 | S. cerevisiae deletion strains, locus YEL061C, strain CIN8, stronger effect = lower value 1 | S. cerevisiae deletion strains, locus YER110C, stronger effect = lower value 1 | S. cerevisiae deletion strains, locus YER155C, strain BEM2, stronger effect = lower value 1.01 | S. cerevisiae deletion strains, locus YER167W, strain BCK2, stronger effect = lower value 1 | S. cerevisiae deletion strains, locus YGL078C, strain dbp3, stronger effect = lower value 1 | S. cerevisiae deletion strains, locus YGL086W, strain mad1, stronger effect = lower value 0.99 | S. cerevisiae deletion strains, locus YGL248W, strain PDE1, stronger effect = lower value 1.01 | S. cerevisiae deletion strains, locus YGR078C, strain PAC10, stronger effect = lower value 1.01 | S. cerevisiae deletion strains, locus YGR135W, strain pre9, stronger effect = lower value 0.991 | S. cerevisiae deletion strains, locus YGR229C, strain SMI1, stronger effect = lower value 1.02 | S. cerevisiae deletion strains, locus YGR252W, strain gcn5, stronger effect = lower value 0.929 | S. cerevisiae deletion strains, locus YHR030C, strain SLT2, stronger effect = lower value 1 and 0.914 | S. cerevisiae deletion strains, locus YHR079C, strain IRE1 (second series), stronger effect = lower value 0.99 | S. cerevisiae deletion strains, locus YHR094C, strain hxt1, stronger effect = lower value 1.01 | S. cerevisiae deletion strains, locus YHR129C, strain ARP1, stronger effect = lower value 0.999 | S. cerevisiae deletion strains, locus YHR200W, strain rpn10, stronger effect = lower value 0.994 | S. cerevisiae deletion strains, locus YIL066C, strain RNR3, stronger effect = lower value 1.01 | S. cerevisiae deletion strains, locus YIL073C, strain SPO22, stronger effect = lower value 1.02 | S. cerevisiae deletion strains, locus YIL125W, strain kgd1, stronger effect = lower value 1 | S. cerevisiae deletion strains, locus YIR030C, strain dcg1, stronger effect = lower value 1 | S. cerevisiae deletion strains, locus YJL095W, strain BCK1, stronger effect = lower value 0.971 and 0.977 | S. cerevisiae deletion strains, locus YJL134W, strain LCB3, stronger effect = lower value 1.01 | S. cerevisiae deletion strains, locus YJL168C, strain set2, stronger effect = lower value 1 | S. cerevisiae deletion strains, locus YJL187C, strain SWE1 (second series), stronger effect = lower value 1 | S. cerevisiae deletion strains, locus YJR043C, strain POL32, stronger effect = lower value 1.01 | S. cerevisiae deletion strains, locus YJR066W, strain TOR1, stronger effect = lower value 0.864 | [3] 0.996 | S. cerevisiae deletion strains, locus YKL009W, strain mrt4, stronger effect = lower value 0.979 | S. cerevisiae deletion strains, locus YKL068W, stronger effect = lower value 1.01 | S. cerevisiae deletion strains, locus YKL085W, strain MDH1 (second series), stronger effect = lower value 1.03 | S. cerevisiae deletion strains, locus YKL085W, strain MDH1, stronger effect = lower value 1.03 | S. cerevisiae deletion strains, locus YKL190W, strain CNB1, stronger effect = lower value 1.01 | S. cerevisiae deletion strains, locus YKR001C, strain vps1, stronger effect = lower value 0.967 | S. cerevisiae deletion strains, locus YLR039C, strain RIC1, stronger effect = lower value 0.978 | S. cerevisiae deletion strains, locus YLR058C, strain SHM2, stronger effect = lower value 1.01 | S. cerevisiae deletion strains, locus YLR102C, strain apc9, stronger effect = lower value 0.999 | S. cerevisiae deletion strains, locus YLR113W, strain HOG1, stronger effect = lower value 1.03 | S. cerevisiae deletion strains, locus YLR262C, strain YPT6, stronger effect = lower value 0.993 | S. cerevisiae deletion strains, locus YLR268W, strain sec22, stronger effect = lower value 0.982 | S. cerevisiae deletion strains, locus YLR330W, strain CHS5, stronger effect = lower value 1.01 | S. cerevisiae deletion strains, locus YLR342W, strain FKS1 (second series), stronger effect = lower value 1.01 | S. cerevisiae deletion strains, locus YLR371W, strain rom2, stronger effect = lower value 1 | S. cerevisiae deletion strains, locus YLR418C, strain cdc73, stronger effect = lower value 0.951 | S. cerevisiae deletion strains, locus YML016C, strain PPZ1, stronger effect = lower value 1.01 | S. cerevisiae deletion strains, locus YML032C, strain rad52, stronger effect = lower value 0.981 | S. cerevisiae deletion strains, locus YML124C, strain tub3, stronger effect = lower value 1.01 | S. cerevisiae deletion strains, locus YMR078C, strain ctf18, stronger effect = lower value 1.01 | S. cerevisiae deletion strains, locus YMR223W, strain ubp8, stronger effect = lower value 0.984 | [4] 1 | S. cerevisiae deletion strains, locus YMR307W, strain GAS1, stronger effect = lower value 1.06 | S. cerevisiae deletion strains, locus YNL067W, strain RPL9B, stronger effect = lower value 1.02 | S. cerevisiae deletion strains, locus YNL128W, strain TEP1, stronger effect = lower value 1.02 | S. cerevisiae deletion strains, locus YNL153C, strain GIM3, stronger effect = lower value 1.01 | S. cerevisiae deletion strains, locus YNL233W, strain BNI4, stronger effect = lower value 1 | S. cerevisiae deletion strains, locus YNL250W, strain rad50, stronger effect = lower value 1.01 | S. cerevisiae deletion strains, locus YNL271C, strain bni1, stronger effect = lower value 0.995 | S. cerevisiae deletion strains, locus YNL298W, strain CLA4, stronger effect = lower value 1 | S. cerevisiae deletion strains, locus YNL307C, strain MCK1, stronger effect = lower value 0.939 | [5] 1.02 | S. cerevisiae deletion strains, locus YNR052C, strain pop2, stronger effect = lower value 0.996 | S. cerevisiae deletion strains, locus YOL006C, strain TOP1, stronger effect = lower value 0.992 | S. cerevisiae deletion strains, locus YOL012C, strain htz1 1.15 | S. cerevisiae deletion strains, locus YOL147C, strain pex11, stronger effect = lower value 0.996 | S. cerevisiae deletion strains, locus YOR061W, strain CKA2, stronger effect = lower value 1.01 | S. cerevisiae deletion strains, locus YOR069W, strain VPS5, stronger effect = lower value 1 | S. cerevisiae deletion strains, locus YOR136W, strain idh2, stronger effect = lower value 1 | S. cerevisiae deletion strains, locus YOR144C, strain elg1, stronger effect = lower value 1 | S. cerevisiae deletion strains, locus YOR184W, strain ser1, stronger effect = lower value 0.963 | S. cerevisiae deletion strains, locus YOR231W, strain MKK1, stronger effect = lower value 1.01 | S. cerevisiae deletion strains, locus YOR316C, strain cot1, stronger effect = lower value 0.998 | [6] 1.05 | [7] 1.01 | S. cerevisiae deletion strains, locus YPL256C, strain CLN2, stronger effect = lower value 0.964 | S. cerevisiae deletion strains, locus YPR119W, strain clb2, stronger effect = lower value 1.01 | S. cerevisiae deletion strains, locus YPR141C, strain kar3, stronger effect = lower value 1.01 | S. cerevisiae deletion strains, locus YPR163C, strain tif3, stronger effect = lower value 1.01 | S. cerevisiae deletion strains, locus YPR167C, strain met16, stronger effect = lower value 1 | S. cerevisiae deletion strains, strain wtn01, stronger effect = lower value 0.984 | S. cerevisiae strains, strain wild type, stronger effect = lower value 1.01

— PubChem BioAssay AID1159580 (chemical genetic matrix, 2015)
